In PubChem BioAssay (Tox21):
Inconclusive results are not listed. The source made the active and inactive calls. Unless noted, calls come from the whole dose curve; as a rule, active = well fitted curve in the direction sought with a large enough effect in the repeat runs; inconclusive = weak or mixed curves; inactive = no such curve, though single readings can be large; an effect the other way counts as inactive or inconclusive.

Columns and labels:
[1] = qHTS assay to identify small molecule agonists of the vitamin D receptor (VDR) signaling pathway - cell viability counter screen (AID 743224); note: nearly all actives have a fitted effect of over 50% in size
In short: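 Counter screen for cytotoxicity: VDR-bla cells at 2,000 cells/well, 16 h compound exposure, then CellTiter-Glo luminescence after the beta-lactamase measurement.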

[2] = qHTS assay to identify small molecule antagonists of the vitamin D receptor (VDR) signaling pathway - cell viability counter screen (AID 743225); note: nearly all actives have a fitted effect of over 50% in size
In short: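 Cytotoxicity counter screen read by CellTiter-Glo luminescence (30 min, room temperature) in the same wells as the VDR-bla antagonist readout. HEK 293T VDR-UAS-bla cells had 16 h at 37C with compound and 3 nM (final) 1-alpha,25-dihydroxyvitamin D3, then 2 h with FRET substrate.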

[3] = qHTS assay to identify small molecule agonists of the NFkB signaling pathway (AID 1159509; active = well fitted curve in the direction sought with a large enough effect in the signal ratio in the repeat runs, not every such curve was filed as active; the % refers to the signal ratio)
In short: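 Pathway activation was measured in ME-180 cells stably expressing beta-lactamase under NF-kB response element control. Substrate cleavage was read as the 460/530 nm emission shift after 5 hr compound incubation.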

[4] = qHTS assay to identify small molecule agonists of the NFkB signaling pathway - cell viability counter screen (AID 1159515; calls by dose curve; note: nearly all actives have a fitted effect of over 55% in size)
In short: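 Counter screen run alongside the NFkB-bla agonist assay: ME-180 reporter cells exposed to compounds for 5 hr, then lysed with CellTiter-Glo in the same wells. Luminescence, read after 30 min, reflects viable cells.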

[5] = qHTS assay to identify small molecule agonists of the endoplasmic reticulum stress response signaling pathway (AID 1159516; active = well fitted activation curve with a large enough effect in the signal ratio in the repeat runs, not every such curve was filed as active; the % refers to the signal ratio)
In short: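 For this screen, HeLa cells stably carrying beta-lactamase under the ER stress response element received test compounds, positive controls or DMSO for 5 hr at 37 C; B/G FRET substrate was then added and dual-wavelength emission recorded.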

[6] = qHTS assay to identify small molecule agonists of the endoplasmic reticulum stress response signaling pathway - cell viability counter screen (AID 1159517; calls by dose curve; note: nearly all actives have a fitted effect of over 50% in size)
In short: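 Cpd-treated ESRE-bla HeLa (5 hr, 37 C) → LiveBLAzer 2 hr RT → CellTiter-Glo 30 min RT → luminescence.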

[7] = qHTS assay to identify small molecule antagonists of the retinoid-related orphan receptor gamma (ROR-gamma) signaling pathway - cell viability counter screen (AID 1159520); note: nearly all actives have a fitted effect of over 50% in size
In short: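 Tet-on ROR gamma CHO cells (1,000/well) were plated 4 hr, given compounds in DMSO for 2 hr at 37 C, then induced with 1 uM final doxycycline for 16 hr. Viability was read as ATP by CellTiter-Glo luminescence after 30 min.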

[8] = target: Nuclear receptor ROR-gamma (Homo sapiens) (UniProt P51449); test: qHTS assay to identify small molecule antagonists of the retinoid-related orphan receptor gamma (ROR-gamma) signaling pathway (AID 1159521)
In short: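 Antagonist read-out: drop in luminescence (ONE-Glo) from an RORE-LUC reporter in CHO cells with doxycycline-inducible ROR-gamma; 2 hr compound pretreatment, 1 uM doxycycline, 16 hr incubation at 37 C.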

[9] = qHTS assay to identify small molecule agonists of the AP-1 signaling pathway - cell viability counter screen (AID 1159525; calls by dose curve; note: nearly all actives have a fitted effect of over 55% in size)
In short: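 Each titration point was normalised to DMSO and tetra n-octyl ammonium bromide controls. The read was Cell Titer Glo luminescence after 30 min at RT, following 5 h compound exposure of ME-180 AP-1-bla cells at 37 °C.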

[10] = qHTS assay to identify small molecule agonists of the AP-1 signaling pathway (AID 1159526; calls by dose curve)
[11] = target: Retinoic acid receptor RXR-alpha (Homo sapiens) (UniProt P19793); test: qHTS assay to identify small molecule agonists of the RXR signaling pathway (AID 1159527; calls by dose curve; note: nearly all actives have a fitted effect of over 35% in size)
In short: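 Agonist-mode beta-lactamase reporter assay: HEK 293T RXR-alpha-UAS-bla cells treated 16 hr at 37 C with compounds, 9-cis retinoic acid as positive control. LiveBLAzer FRET substrate, 405 nm excitation, 460/530 nm emission.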

[12] = qHTS assay to identify small molecule antagonists of the retinoid acid receptor (RAR) signaling pathway - cell viability counter screen (AID 1159551); note: nearly all actives have a fitted effect of over 35% in size
In short: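 Measured by luminescent ATP detection, viability reflects C3RL4 cells treated 6 h at 37 C with test chemicals in the presence of 1 uM (final) retinol.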

[13] = qHTS assay to identify small molecule antagonists of the retinoic acid receptor (RAR) signaling pathway (AID 1159552; note: nearly all actives have a fitted effect of over 50% in size)
In short: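 Luminescent RARE reporter read-out in C3RL4 cells: 6 hr co-treatment at 37 C of test compounds with retinol at 1 uM final. Cells plated overnight beforehand; luciferase reagent incubated 30 min at room temperature before reading.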

[14] = qHTS assay to identify small molecule agonists of the retinoic acid receptor (RAR) signaling pathway (AID 1159553); settings: C3RL4 RARE luciferase reporter, agonist, 6 h; activation: at 73.3 µM (top of the series)
In short: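 6 hr compound exposure (DMSO vehicle) of overnight-plated C3RL4 RARE-luc cells at 37 C; luminescence quantified after 30 min RT with luciferase reagent.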

[15] = target: Luciferin 4-monooxygenase (Photinus pyralis) (UniProt P08659); test: qHTS assay to identify small molecule inhibitors of firefly luciferase (AID 1224835); note: nearly all actives have a fitted effect of over 25% in size
In short: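 Quantitative HTS format; KM concentrations of both substrates. Purified P. pyralis FLuc activity quantified from luminescence images.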

[16] = qHTS assay to identify small molecule agonists of the constitutive androstane receptor (CAR) signaling pathway - cell viability counter screen (AID 1224836); note: nearly all actives have a fitted effect of over 45% in size
In short: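 Cell viability multiplexed with the CAR agonist screen: CellTiter-Fluor fluorescence after 23 hr at 37 C. HepG2-CYP2B6-hCAR cells got compounds at 15 concentrations with PK11195 at 0.75 uM final.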

[17] = qHTS assay to identify small molecule antagonists of the constitutive androstane receptor (CAR) signaling pathway - cell viability counter screen (AID 1224837); note: nearly all actives have a fitted effect of over 45% in size
In short: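 To flag cytotoxic false antagonists, HepG2 hCAR/CYP2B6-2.2kb cells were treated 23 hr with 15-concentration compound series and 50 nM CITCO at 37 C/5% CO2; CellTiter-Fluor fluorescence was the measured end point.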

[18] = qHTS assay to identify small molecule antagonists of the estrogen related receptor (ERR) signaling pathway from Tox21 library - cell viability counter screen (AID 1224834); note: nearly all actives have a fitted effect of over 30% in size
In short: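 Seeded ERR cells were rested 6 h at 37 C/5% CO2 before compounds, positive and negative controls or DMSO were added. Incubation continued for 17.5 h, and viability was then quantified by CellTiter-Fluor fluorescence.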

[19] = target: Nuclear receptor subfamily 1 group I member 3 (Homo sapiens) (UniProt Q14994); test: qHTS assay to identify small molecule antagonists of the constitutive androstane receptor (CAR) signaling pathway (AID 1224838);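 note: HepG2 cells stably expressing hCAR with CYP2B6 luciferase reporter stimulated by CITCO; nearly all actives have a fitted effect of over 40% in size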
In short: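 Human hepatoma HepG2 cells expressing hCAR and a CYP2B6 promoter (2.2 kb) luciferase construct; compound titration (15 points) with 50 nM CITCO final, 24 h at 37 C/5% CO2; luminescence via ONE-Glo after 30 min at room temperature.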

[20] = qHTS assay to identify small molecule agonists of the RXR signaling pathway - cell viability counter screen (AID 1159529); note: nearly all actives have a fitted effect of over 50% in size
In short: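 CellTiter-Glo luminescence gave viability in the wells also read for beta-lactamase. Cells (RXR-alpha-UAS-bla HEK 293T, 2% charcoal-stripped FBS medium) had 5 hr plating, then 16 hr compound exposure at 37 C; tetraoctyl ammonium bromide served as positive control.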

Measured: Potency

Chain of Luciferin 4-monooxygenase (Photinus pyralis) (P08659 whole entry, looked up): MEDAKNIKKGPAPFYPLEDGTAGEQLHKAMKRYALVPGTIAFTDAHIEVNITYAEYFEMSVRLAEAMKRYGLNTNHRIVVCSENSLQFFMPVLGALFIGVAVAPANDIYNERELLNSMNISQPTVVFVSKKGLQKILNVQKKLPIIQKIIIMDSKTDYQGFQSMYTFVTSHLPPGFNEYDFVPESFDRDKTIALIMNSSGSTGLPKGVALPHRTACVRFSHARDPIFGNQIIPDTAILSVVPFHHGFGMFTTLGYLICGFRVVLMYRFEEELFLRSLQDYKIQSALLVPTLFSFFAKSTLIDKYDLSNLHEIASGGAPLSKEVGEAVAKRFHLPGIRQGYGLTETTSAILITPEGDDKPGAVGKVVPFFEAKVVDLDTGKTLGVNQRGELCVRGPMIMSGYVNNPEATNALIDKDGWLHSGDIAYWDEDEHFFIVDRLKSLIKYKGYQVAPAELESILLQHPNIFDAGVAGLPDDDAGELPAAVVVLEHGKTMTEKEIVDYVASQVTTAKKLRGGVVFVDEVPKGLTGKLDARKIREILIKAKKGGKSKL
Chain of Retinoic acid receptor RXR-alpha (Homo sapiens) (P19793 whole entry, looked up): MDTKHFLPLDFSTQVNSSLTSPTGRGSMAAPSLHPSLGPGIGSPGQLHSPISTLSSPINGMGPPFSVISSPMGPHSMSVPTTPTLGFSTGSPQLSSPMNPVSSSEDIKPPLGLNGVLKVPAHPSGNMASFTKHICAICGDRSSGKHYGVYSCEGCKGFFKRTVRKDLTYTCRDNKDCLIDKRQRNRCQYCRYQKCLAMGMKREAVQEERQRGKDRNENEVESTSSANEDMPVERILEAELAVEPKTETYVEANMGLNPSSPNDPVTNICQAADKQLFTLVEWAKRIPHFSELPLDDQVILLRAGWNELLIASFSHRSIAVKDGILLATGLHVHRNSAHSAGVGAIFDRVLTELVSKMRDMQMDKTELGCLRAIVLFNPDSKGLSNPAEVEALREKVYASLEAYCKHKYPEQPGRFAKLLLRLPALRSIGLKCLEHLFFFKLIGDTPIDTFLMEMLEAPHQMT
Chain of Nuclear receptor subfamily 1 group I member 3 (Homo sapiens) (Q14994 whole entry, looked up): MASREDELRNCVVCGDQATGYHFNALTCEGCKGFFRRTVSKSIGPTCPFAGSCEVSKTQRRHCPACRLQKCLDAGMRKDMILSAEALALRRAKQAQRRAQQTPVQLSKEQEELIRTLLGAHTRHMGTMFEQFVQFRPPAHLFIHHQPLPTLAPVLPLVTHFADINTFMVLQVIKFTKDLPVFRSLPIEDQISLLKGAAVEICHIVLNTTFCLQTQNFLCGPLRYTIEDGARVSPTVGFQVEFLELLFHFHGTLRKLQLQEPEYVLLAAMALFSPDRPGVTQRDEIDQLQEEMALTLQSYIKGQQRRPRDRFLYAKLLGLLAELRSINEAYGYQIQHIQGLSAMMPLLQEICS

CCC(CO)CO
not listed: [18] | [19] | [20]
inactive: all other assays above

Nc1cc(Cl)cc(S(=O)(=O)O)c1O
not listed: [2] | [14] | [20]
inactive: all other assays above

O=C(O)c1ccc(OCCN2CCCCC2)cc1
not listed: [15] | [19] | [20]
inactive: all other assays above

Nc1ccc(C(=O)OCC(O)CO)cc1 (configuration not stated)
not listed: [2] | [9] | [19]
inactive: all other assays above

CCCCCCCCCCCCC1CO1 (configuration not stated)
not listed: [9]
inactive: all other assays above

NS(=O)(=O)c1cc2c(cc1Cl)NC(C(Cl)Cl)NS2(=O)=O (configuration not stated)
not listed: [9] | [19]
inactive: all other assays above

CC1CCC(C(C)(C)S)C(=O)C1 (configuration not stated)
not listed: [9] | [17] | [19]
inactive: all other assays above
